Results as given in PubChem BioAssay.
A number with no mark means an inactive call. Active and inactive are the calls of the source.

Assay: basal CRE-LacZ reporter activity in PC12 – cell-based, unstimulated, primary screen (AID 1145)
Conditions: no forskolin, luminescence, 4.5 h, higher = more signal, called active from +8 up or from −8 down

Compound | z-score
CO[C@H]1COC(=O)CC=C[C@H](C)[C@@H](OC)COC(=O)CC=C[C@@H]1C | 0.786
COCCOC(=O)N1C(=O)[C@@]2(c3cc(C#CCCO)ccc31)[C@H](C(=O)N1CCCCCCC1)[C@H]1C(=O)O[C@H](c3ccccc3)[C@H](c3ccccc3)N1[C@@H]2c1ccc(O)cc1 | -0.815
Cc1ccc(N2C(=O)c3ccccc3[C@@H](C(=O)NCc3ccccc3)[C@@H]2c2ccc(CO)cc2)nc1 | -0.0888
CC(=O)NCCCC[C@@H]1NC(=O)[C@@H]2C[C@H](C(=O)NCCCCCNC(=O)CS)[C@H](c3ccc(O)cc3)N2C1=O | -0.134
O=C(CS)NCCCCCNC(=O)[C@H]1C[C@H]2C(=O)N3CCC[C@H]3C(=O)N2[C@H]1c1ccc(O)cc1 | -0.528
C[C@@H]1CC[C@H]2C(=O)N3CCC[C@H]3C(=O)N2[C@H]1c1ccc(Br)cc1 | 1.1
O=C1O[C@@H](c2ccccc2)[C@@H](c2ccccc2)N2[C@@H](c3ccc(O)cc3)[C@]3(C(=O)Nc4ccc(C#CC5(O)CCCCCC5)cc43)[C@@H](C(=O)Nc3nc4ccccc4s3)[C@H]12 | 0.204
C[N+](C)(C)CCCC[C@@H]1NC(=O)[C@H]2C[C@@H](C(=O)NCc3ccc(F)cc3)[C@@H](c3cccc(OCCO)c3)N2C1=O | 1.23
CO[C@H]1COC(=O)[C@H](Cc2ccccc2)NC(=O)CC=C[C@@H](C)[C@H](OC)COC(=O)CC=C[C@@H]1C | -0.567
COC(=O)c1c(CC[C@@H](CO)NC(=O)N[C@H](Cn2cc(-c3cncn3C)nn2)C(C)C)oc(C(C)=O)c1C(=O)OC | 1.01
C=C(COC)/C(=C/C[C@@H](OC(C)=O)c1cccc(OCCO)c1)c1cc(C(=O)OC)ccc1OC | 4.69
COCC(=C=CC[C@H](O)c1ccc(OCCO)cc1)C[C@H](O)c1ccccn1 | 3.18
CCOC(=O)[C@H]1C/C=C/C[C@H](C(=O)OCC)C(=O)O[C@H]2[C@@H](OC)O[C@H](CO)[C@@H](OC(=O)Nc3ccc(Br)cc3)[C@@H]2OC1=O | -0.614
CCN1C(C)=C(C(=O)OC)[C@@H](c2ccccc2)N2C(=O)[C@@]3(C(=O)OC)O[C@@]12[C@@H]1C(=O)N(c2ccccc2)C(=O)[C@@H]13 | 0.384
CC(C)N1CC=CC23O[C@@H]4/C=C\CCCOC(=O)C4[C@H]2C(=O)N(CCCCCO)[C@@H]3C1=O (stereo partly specified) | 0.0564
C=C(COC)/C(=C/C[C@H](OC(C)=O)c1ccc(OCCO)cc1)c1cnc2ccccc2c1 | 7.3
COCCOC(=O)N1C(=O)[C@@]2(c3cc(C#CCNC(N)=O)ccc31)[C@H](c1ccc(OCCO)cc1)N1[C@H](c3ccccc3)[C@H](c3ccccc3)OC(=O)[C@H]1[C@@H]2C(=O)N1CCCCCCC1 | -0.0566
CO[C@H]1COC(=O)[C@@H](OCc2ccccc2)C=C[C@H](C)[C@@H](OC)COC(=O)[C@H](OCc2ccccc2)C=C[C@@H]1C | 1.16

Compound | z-score
NC(=O)NCC#Cc1ccc2c(c1)[C@]1(C(=O)N2)[C@H](C(=O)N2CCCCCCC2)[C@H]2C(=O)O[C@H](c3ccccc3)[C@H](c3ccccc3)N2[C@@H]1c1ccccc1OCCO | -0.348
COCCCNC(=O)[C@@]1(Sc2ccc(C)cc2)CC(=O)N(Cc2cc(C(F)(F)F)cc(C(F)(F)F)c2)[C@@H]1c1ccc(CO)cc1I | 1.01
C=CCC1=C[C@H]2[C@H]([C@@H]3C=C[C@]2(CC=C)C(=O)[C@]32CO2)[C@@]2(CO2)C1=O | 2.21
O=C(NCc1ccccc1)[C@@]1(CCS(=O)(=O)c2ccccc2)COC(c2ccc(OCCCO)cc2)=N1 | -0.137
C=CCNC(=O)[C@H]1[C@@H]2C(=O)O[C@@H](c3ccccc3)[C@@H](c3ccccc3)N2[C@@H](c2ccccc2OCCO)[C@]12C(=O)N(C(=O)OCCOC)c1ccc(C#CCNC(N)=O)cc12 | -0.471
CCCCO[C@H]1C[C@H]2C(Br)=C[C@@]1(CO)C(=O)[C@]21CO1 | 0.577
CN1CCC(CCCO)=CC1C1CC1 (stereo unspecified) | -0.131
COc1ccc(CCNC(=O)[C@@]2(c3ccc([N+](=O)[O-])cc3)CC(=O)N(C(C)C)[C@@H]2c2ccc(CO)cc2)cc1 | 0.0909
Cc1ccc(S[C@]2(C(=O)O)CC(=O)N(Cc3ccccc3)[C@@H]2c2ccc(CO)cc2)cc1 | -0.412
C=CCc1cccc([C@@H]2[C@@H](C)CC[C@H]3C(=O)N4[C@H](c5cccc(CC=C)c5)[C@@H](C)CC[C@H]4C(=O)N23)c1 | 3.64
COc1ccc([Si](C)(C)[C@H]2[C@H](CCO)O[C@@]3(C(=O)N(Cc4ccc(N5CCCCC5=O)cc4)c4ccccc43)[C@@H]2C)cc1 | 1.98
CCCNC(=O)[C@@]1(Sc2ccc(C)cc2)CC(=O)N(Cc2ccccc2Cl)[C@@H]1c1ccc(CO)cc1 | 0.443
CO[C@H]1COC(=O)[C@H](CCSC)NC(=O)CC=C[C@@H](C)COC(=O)[C@@H](OCc2ccccc2)C=C[C@@H]1C | -0.0223
C[C@@H]1CC[C@H]2C(=O)N3[C@@H](CC[C@@H](C)[C@@H]3c3cccc(N4CCOCC4)c3)C(=O)N2[C@H]1c1cccc(N2CCOCC2)c1 | 9.59 (active)
CO[C@]12C=C(Br)[C@@H](C[C@@H]1c1ccccc1)[C@@]1(CO1)C2=O | -0.323
C=CCC(OC(C)=O)[C@@H]1[C@@H](N(Cc2ccc(-c3ccccc3)cc2)C(=O)c2ccc(C)cc2)c2cc(OCCCO)ccc2N1C(=O)c1ccc(-c2ccccc2)cc1 (stereo partly specified) | 1.73
CC(=O)NCCCC[C@@H]1NC(=O)[C@@H]2C[C@H](C(=O)NCCCCCCN(C)C)[C@H](c3ccc(O)cc3)N2C1=O | 0.0043
O=C1c2ccccc2[C@](Cc2ccccc2I)(C(=O)NCc2ccccc2)[C@H](c2ccc(CO)cc2)N1Cc1ccccc1C(F)(F)F | 0.0909
